11 molecules from ChEMBL document CHEMBL3988442, “University of Dundee, Small-Polar-MMV Screening Library” (2021) can be followed below.

Molecules are shown by their SMILES. For some of these results: Results with a measured potency or affinity are listed apart.

What all share (parameters): scale not given: direction of the effect not stated beside the values
Assay [1] has as its target Protein translocase subunit SecA (Escherichia coli (strain K12)) (UniProt P10408). Kind of assay: Assay to Identify E. coli SecA ATPase Inhibitors. As to conditions: 30 µM. The class given is functional.
For assay [2], the target named is T1, Ubiquitin-activating enzyme e1, putative (Leishmania donovani (strain BPK282A1)) (UniProt E9BSI1).
T1 sequence (whole entry): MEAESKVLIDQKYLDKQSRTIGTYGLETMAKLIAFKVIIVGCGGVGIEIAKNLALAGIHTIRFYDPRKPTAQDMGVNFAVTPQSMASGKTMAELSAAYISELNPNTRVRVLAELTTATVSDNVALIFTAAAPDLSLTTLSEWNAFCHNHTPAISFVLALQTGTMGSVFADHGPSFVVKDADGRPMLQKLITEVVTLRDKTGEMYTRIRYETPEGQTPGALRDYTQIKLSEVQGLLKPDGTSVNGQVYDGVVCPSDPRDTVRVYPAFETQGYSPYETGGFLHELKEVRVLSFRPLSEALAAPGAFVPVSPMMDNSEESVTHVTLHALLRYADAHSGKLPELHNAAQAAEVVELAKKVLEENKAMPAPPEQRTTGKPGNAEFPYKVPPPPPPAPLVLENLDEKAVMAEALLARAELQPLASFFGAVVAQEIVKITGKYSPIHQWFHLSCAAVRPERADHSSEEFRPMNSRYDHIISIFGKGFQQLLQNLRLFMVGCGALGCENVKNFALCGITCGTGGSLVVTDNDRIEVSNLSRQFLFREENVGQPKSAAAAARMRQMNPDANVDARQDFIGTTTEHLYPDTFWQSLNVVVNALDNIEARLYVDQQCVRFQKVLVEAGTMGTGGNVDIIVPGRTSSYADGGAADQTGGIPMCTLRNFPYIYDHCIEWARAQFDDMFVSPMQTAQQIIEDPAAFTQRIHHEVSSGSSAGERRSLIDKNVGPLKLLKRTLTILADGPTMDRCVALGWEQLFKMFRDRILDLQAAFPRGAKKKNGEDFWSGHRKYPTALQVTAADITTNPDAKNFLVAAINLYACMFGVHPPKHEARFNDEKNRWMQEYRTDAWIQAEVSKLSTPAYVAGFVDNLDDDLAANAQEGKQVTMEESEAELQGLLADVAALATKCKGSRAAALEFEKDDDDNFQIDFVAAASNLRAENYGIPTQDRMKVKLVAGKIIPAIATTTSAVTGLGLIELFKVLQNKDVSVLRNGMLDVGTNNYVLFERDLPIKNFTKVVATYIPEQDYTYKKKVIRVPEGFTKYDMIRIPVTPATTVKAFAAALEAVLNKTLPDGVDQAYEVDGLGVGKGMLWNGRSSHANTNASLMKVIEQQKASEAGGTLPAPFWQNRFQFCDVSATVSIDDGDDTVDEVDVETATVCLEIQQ
Kind of assay: Leishmania donovani Ubiquitin Activating Enzyme (LdE1). The class given is functional. As to conditions: 30 µM.

Assay [3] has as its target AMP-activated protein kinase, AMPK (Homo sapiens) (UniProt P54646+O43741+P54619+Q9UGJ0+Q9Y478+Q13131+Q9UGI9). Kind of assay: AMP-dependent Kinase enzyme assay. An in vitro enzyme assay that detects ADP turnover that is directly proportional to AMPK activity. This uses naive AMPK that is activated during the assay with MK-8722. The class given is functional. To be noted: 30 µM.

For assay [4], the target named is Sialic acid-binding Ig-like lectin 9 (Homo sapiens) (UniProt Q9Y336). Kind of assay: Hs-Siglec9 ALPHAscreen SOP 20170721. To be noted: 10 µM. (In Alpha technology, singlet oxygen from a donor bead excites a nearby acceptor bead.)
The subject of another assay is Trypanosoma cruzi. Put plainly: Trypanosoma cruzi phosphomannomutase and mannose-1-phosphate guanylyltransferase assay. In kind it is functional. As to conditions: 10 µM.
For assay [5], the target named is T2, Arginase-2, mitochondrial (Homo sapiens) (UniProt P78540).
T2 sequence (whole entry): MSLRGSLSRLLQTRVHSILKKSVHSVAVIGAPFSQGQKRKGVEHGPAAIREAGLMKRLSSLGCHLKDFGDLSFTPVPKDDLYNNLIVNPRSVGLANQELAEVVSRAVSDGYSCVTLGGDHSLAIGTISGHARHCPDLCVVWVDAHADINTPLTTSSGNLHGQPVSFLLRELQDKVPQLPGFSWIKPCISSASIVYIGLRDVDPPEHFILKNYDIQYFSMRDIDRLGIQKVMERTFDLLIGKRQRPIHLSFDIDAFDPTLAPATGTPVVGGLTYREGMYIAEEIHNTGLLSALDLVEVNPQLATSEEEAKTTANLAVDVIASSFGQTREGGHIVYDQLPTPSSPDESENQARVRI
Kind of assay: in vitro enzyme assay to detect the production of urea directly proportional to the activity of Arginase II. Further: in the data most compounds retested in dose-response had high values. The class given is functional. As to conditions: 33.3 µM.

For assay [6], the target named is T3, Proteasome subunit beta (Trypanosoma cruzi) (UniProt O96673).
T3 sequence (whole entry): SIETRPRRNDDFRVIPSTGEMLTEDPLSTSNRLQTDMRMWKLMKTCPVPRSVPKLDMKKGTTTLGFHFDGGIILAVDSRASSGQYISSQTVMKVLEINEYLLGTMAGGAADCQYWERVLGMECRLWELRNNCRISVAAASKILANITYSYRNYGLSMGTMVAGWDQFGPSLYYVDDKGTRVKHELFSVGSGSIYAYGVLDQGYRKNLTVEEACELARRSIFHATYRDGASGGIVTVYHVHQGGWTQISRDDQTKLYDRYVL
Kind of assay: Trypanosoma cruzi proteasome chymotrypsin-like activity (TcProtChymo) assay. Further: in the data most compounds retested in dose-response had high values. As to conditions: 9.37 µM. In kind it is functional.

The species named for the next assay is Homo sapiens. Put plainly: To identify inhibition of the IFN signalling (Jak-Stat) pathway via expression of an eGFP reporter gene under the control of an IFN-stimulated response element (ISRE) containing MxA promoter. As to conditions: 30 µM. In kind it is functional.
For assay [7], the target named is T4, Tyrosyl-tRNA synthetase, putative (Trypanosoma cruzi (strain CL Brener)) (UniProt Q4DSP6).
T4 sequence (whole entry): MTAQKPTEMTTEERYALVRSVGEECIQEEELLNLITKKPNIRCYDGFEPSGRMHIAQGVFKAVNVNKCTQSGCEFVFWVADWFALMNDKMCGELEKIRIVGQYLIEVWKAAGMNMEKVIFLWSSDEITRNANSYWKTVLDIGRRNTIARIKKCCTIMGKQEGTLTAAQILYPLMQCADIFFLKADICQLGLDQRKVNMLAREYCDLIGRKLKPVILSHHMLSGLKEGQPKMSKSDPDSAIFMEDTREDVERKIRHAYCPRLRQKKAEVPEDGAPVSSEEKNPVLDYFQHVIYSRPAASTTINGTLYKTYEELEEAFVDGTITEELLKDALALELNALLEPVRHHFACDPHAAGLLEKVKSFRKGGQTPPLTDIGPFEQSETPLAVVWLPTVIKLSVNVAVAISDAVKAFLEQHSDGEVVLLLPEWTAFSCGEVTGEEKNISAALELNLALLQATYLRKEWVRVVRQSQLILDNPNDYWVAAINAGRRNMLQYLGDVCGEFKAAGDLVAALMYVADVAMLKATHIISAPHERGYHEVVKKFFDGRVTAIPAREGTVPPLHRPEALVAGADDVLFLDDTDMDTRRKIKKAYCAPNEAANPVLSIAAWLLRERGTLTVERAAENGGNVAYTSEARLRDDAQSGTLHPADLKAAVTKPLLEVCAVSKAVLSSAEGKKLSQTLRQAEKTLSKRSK
Put plainly: Trypanosoma cruzi tyrosyl tRNA synthetase (TcYRS) _High Tyrosine SOP. Further: in the data most compounds retested in dose-response had high values. The class given is functional. To be noted: 30 µM.

For assay [8], the target named is T4, Tyrosyl-tRNA synthetase, putative (Trypanosoma cruzi (strain CL Brener)). Kind of assay: Trypanosoma cruzi tyrosyl tRNA synthetase (TcYRS) SOP. In kind it is functional. As to conditions: 30 µM.
Assay [9] deals with Chromo domain-containing protein 1 (Saccharomyces cerevisiae (strain ATCC 204508 / S288c) (Baker's yeast)) (UniProt P32657). Put plainly: ScCHD-1 Enzyme Inhibition Assay. Further: in the data most compounds retested in dose-response had high values. The class given is functional. As to conditions: 30 µM.
Chain of Chromo domain-containing protein 1 (Saccharomyces cerevisiae (strain ATCC 204508 / S288c) (Baker's yeast)) (P32657 whole entry, the tested form may be a part): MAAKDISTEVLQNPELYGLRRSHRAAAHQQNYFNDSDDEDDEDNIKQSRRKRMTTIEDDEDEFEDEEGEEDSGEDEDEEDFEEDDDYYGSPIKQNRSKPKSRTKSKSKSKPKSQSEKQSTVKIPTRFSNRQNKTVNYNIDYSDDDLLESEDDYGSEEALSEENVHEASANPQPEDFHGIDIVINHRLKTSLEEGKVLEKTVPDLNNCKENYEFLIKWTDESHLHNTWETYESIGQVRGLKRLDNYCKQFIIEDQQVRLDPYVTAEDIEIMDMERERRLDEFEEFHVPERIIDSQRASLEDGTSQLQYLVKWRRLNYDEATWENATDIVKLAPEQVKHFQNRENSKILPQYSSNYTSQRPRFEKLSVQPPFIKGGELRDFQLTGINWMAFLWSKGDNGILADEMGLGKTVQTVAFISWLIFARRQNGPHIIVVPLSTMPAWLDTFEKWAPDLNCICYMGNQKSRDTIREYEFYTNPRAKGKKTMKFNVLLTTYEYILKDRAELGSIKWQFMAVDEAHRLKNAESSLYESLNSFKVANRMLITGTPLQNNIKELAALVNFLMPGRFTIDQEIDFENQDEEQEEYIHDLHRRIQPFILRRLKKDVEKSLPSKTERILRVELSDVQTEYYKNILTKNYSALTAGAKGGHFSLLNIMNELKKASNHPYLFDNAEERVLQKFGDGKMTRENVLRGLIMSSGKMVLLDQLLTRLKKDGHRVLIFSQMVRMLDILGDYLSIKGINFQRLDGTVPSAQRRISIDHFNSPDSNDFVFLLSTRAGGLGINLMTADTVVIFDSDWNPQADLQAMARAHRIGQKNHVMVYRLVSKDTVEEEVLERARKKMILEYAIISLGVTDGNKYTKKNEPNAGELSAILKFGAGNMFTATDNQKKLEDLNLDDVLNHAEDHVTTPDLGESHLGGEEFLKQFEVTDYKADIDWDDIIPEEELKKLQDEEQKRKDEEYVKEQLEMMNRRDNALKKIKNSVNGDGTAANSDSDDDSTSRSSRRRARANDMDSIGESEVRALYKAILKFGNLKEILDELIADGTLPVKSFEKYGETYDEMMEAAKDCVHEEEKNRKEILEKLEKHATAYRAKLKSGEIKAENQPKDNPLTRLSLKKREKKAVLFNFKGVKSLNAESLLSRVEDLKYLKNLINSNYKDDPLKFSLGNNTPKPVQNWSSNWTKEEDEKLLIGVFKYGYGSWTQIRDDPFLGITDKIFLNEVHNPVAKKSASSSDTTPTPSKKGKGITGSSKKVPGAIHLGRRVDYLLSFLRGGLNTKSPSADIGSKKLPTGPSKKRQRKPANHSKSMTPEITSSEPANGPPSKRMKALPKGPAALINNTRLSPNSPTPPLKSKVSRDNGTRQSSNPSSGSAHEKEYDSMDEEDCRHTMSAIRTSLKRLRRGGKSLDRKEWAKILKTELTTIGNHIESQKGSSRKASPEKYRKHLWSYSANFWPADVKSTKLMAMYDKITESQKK

Chain of Sialic acid-binding Ig-like lectin 9 (Homo sapiens) (Q9Y336 whole entry): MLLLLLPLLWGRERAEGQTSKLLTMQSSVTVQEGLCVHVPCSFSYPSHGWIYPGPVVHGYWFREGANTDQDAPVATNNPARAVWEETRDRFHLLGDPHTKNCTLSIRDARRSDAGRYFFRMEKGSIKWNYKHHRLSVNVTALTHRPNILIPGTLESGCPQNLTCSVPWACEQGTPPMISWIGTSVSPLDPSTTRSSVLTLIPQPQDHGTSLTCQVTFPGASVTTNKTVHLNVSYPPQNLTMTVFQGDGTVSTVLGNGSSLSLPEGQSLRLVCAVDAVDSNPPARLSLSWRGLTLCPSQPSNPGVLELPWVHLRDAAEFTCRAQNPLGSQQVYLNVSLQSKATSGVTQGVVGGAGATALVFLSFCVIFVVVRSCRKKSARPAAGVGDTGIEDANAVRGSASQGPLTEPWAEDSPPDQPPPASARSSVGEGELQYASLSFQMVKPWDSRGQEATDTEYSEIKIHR
Chain of Protein translocase subunit SecA (Escherichia coli (strain K12)) (P10408 whole entry): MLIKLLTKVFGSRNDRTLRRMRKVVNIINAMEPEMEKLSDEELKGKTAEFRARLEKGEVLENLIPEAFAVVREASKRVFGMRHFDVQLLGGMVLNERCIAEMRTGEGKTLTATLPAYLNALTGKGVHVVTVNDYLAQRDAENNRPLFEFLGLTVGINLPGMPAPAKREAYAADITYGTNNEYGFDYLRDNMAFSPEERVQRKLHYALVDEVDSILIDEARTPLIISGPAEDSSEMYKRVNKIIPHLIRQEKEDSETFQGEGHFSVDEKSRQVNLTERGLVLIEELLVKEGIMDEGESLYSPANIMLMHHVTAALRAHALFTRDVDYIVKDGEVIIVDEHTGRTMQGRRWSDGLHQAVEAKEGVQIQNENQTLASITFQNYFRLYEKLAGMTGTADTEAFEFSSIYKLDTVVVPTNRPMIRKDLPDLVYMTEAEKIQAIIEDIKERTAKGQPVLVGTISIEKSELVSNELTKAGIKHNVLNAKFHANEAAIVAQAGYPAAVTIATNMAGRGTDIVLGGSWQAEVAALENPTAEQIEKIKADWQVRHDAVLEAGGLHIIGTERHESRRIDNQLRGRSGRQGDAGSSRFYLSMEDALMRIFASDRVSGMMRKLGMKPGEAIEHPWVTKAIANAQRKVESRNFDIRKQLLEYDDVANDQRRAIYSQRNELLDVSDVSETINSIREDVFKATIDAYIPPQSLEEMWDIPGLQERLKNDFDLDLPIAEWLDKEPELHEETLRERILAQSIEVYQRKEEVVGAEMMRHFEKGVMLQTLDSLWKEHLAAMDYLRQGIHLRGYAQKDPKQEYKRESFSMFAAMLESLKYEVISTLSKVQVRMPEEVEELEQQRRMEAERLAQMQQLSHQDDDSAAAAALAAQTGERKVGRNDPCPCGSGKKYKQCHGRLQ

As to `CCS(=O)(=O)N1CCC2(CC1)CC(Oc1ccccn1)CO2` (stereo unspecified), the Percent Effect in [1] is -0.483%; in [2] it was 10.4%; in assay [3] it was 4.49%; in [4], -1.15%; in the assay with Trypanosoma cruzi it was -5.23%; in assay [5], 7.1%. The Percent Effect is 11% in [6]; 17.8% in the assay filed under Homo sapiens; 2.12% in assay [7]; 3.85% in assay [8]; -7.08% in assay [9].

Take `Cc1ccc(NC2CCN(C(=O)Cc3csc(C)n3)CC2)nn1`: the Percent Effect in [1] is -0.935%; in [2] it was 21.6%; in [3], -5.18%; in assay [4], -3.82%; with Trypanosoma cruzi, -8.02%; in assay [5] it was 1.2%. Also, the Percent Effect was 18.6% in [6]; 4.91% in the assay filed under Homo sapiens; 7.39% in assay [7]; 16.1% in assay [8]; -4.45% in assay [9].

Turning to `COc1cc2nc(C)n(CC(=O)O)c(=O)c2cc1OC`, the Percent Effect in assay [1] was -4.09%; in [2], 6.67%; in assay [3], 6.76%; in assay [4], 2.01%; in the assay with Trypanosoma cruzi, -0.982%; in [5], 1.23%. Also, the Percent Effect in [6] is 13.1%; in the assay listed under Homo sapiens, 19.2%; in [7], 8.47%; in [8], 12.8%; in [9], -7.94%.

Regarding `O=C(NCCN1CCNCC1)c1nc2ccccc2c(=O)[nH]1`, the Percent Effect in [1] was 3.26%; in [2] it was 9.33%; in assay [3] it was 2.04%; in [4] it was -5.44%; in the assay on Trypanosoma cruzi, -7.47%; in assay [5], -10.7%. The Percent Effect was 12% in assay [6]; -0.251% in the assay listed under Homo sapiens; 4.23% in assay [7]; 12.8% in assay [8]; -7.33% in assay [9].

Take `CN(C)C(=O)N1Cc2nnn(C)c2C(COCC2CC2)C1` (stereo unspecified): the Percent Effect was 1.21% in [1]; -21.9% in [2]; -4.36% in assay [3]; 0.0741% in assay [4]; 4.96% in the assay on Trypanosoma cruzi; 2% in assay [5]. Also, the Percent Effect in [6] is 6.76%; in the assay filed under Homo sapiens it was -7.39%; in [7], 2.08%; in assay [8], 6.17%; in assay [9] it was -1.7%.

For `Cc1nc(C)n(CC2CCCCN2Cc2ncc(C(C)(C)C)o2)n1` (stereo unspecified), the Percent Effect was -2.22% in assay [1]; 31.2% in [2]; -8% in [3]; -3.37% in assay [4]; 5.62% with Trypanosoma cruzi; -2.13% in assay [5]. Further, the Percent Effect in assay [6] was 19.1%; in the assay listed under Homo sapiens, 10.5%; in assay [7], 7.77%; in assay [8] it was 24.4%; in [9], -10.7%.

Regarding `CCn1nc(C(=O)N2CCCC(n3cncn3)C2)ccc1=O` (stereo unspecified), the Percent Effect is -3.67% in assay [1]; 5.2% in assay [2]; 7.01% in assay [3]; 5.16% in assay [4]; 6.76% with Trypanosoma cruzi; 2.74% in assay [5]. In addition, the Percent Effect in assay [6] is 9.78%; in the assay listed under Homo sapiens, -15.3%; in assay [7], 0.952%; in assay [8], 11.8%; in [9] it was -10.3%.

Regarding `COc1ccc(C(C(=O)O)N2CCCN(C3CCCCC3)CC2)cn1` (stereo unspecified), the Percent Effect in assay [1] was -1.53%; in assay [2], 13.5%; in [3] it was -8.59%; in assay [4], 8.33%; with Trypanosoma cruzi, 6.55%; in assay [5], -6.2%. The Percent Effect in assay [6] is 15.5%; in the assay filed under Homo sapiens, -5.05%; in assay [7], 2.15%; in [8], 21%; in assay [9], -12.3%.

`N#Cc1cn(C2CC2)c(=O)n(CC(O)c2ccccc2F)c1=O` (stereo unspecified): the Percent Effect was -3.42% in assay [1]; 21.1% in [2]; -2.46% in assay [3]; 7.51% in assay [4]; 6.58% in the assay on Trypanosoma cruzi; -1.15% in assay [5]. Further, the Percent Effect in assay [6] was 10.7%; in the assay listed under Homo sapiens it was 0.878%; in [7] it was 6.37%; in assay [8] it was 19.5%; in [9], -13.4%.

As to `Cn1cnc2c1C(COCc1ccccc1)N(Cc1ccncc1)CC2` (stereo unspecified), the Percent Effect in assay [1] was -1.94%; in assay [2] it was 2.67%; in assay [3] it was -0.486%; in [4], 11.9%; with Trypanosoma cruzi it was -1.16%; in [5] it was -25.6%. Also, the Percent Effect is 7.69% in assay [6]; -15.2% in the assay filed under Homo sapiens; 3.12% in [7]; 10% in assay [8]; -6.37% in [9].

As to `CCOc1ccccc1-c1noc(CN(C)Cc2cnn(C)c2)n1`, the Percent Effect in assay [1] is 1.46%; in [2] it was 8.11%; in [3] it was -5.04%; in assay [4] it was 7.46%; in the assay with Trypanosoma cruzi, -2.12%; in [5] it was -4.76%. The Percent Effect in [6] was 11.9%; in the assay filed under Homo sapiens, 4.5%; in assay [7], 4.76%; in [8], 9.76%; in assay [9] it was -1.75%.
